Sampled rows, rich in hits. Any-hit rate of the full collection: about 2.5%.
GRK2 aptamer HTS = blocks RNA aptamer binding to human GRK2; P25098; AID 488847; inhibition of aptamer binding, % at 10 µM; bead flow cytometry, FAM-aptamer displacement from GRK2; hit rate 0.59% among 330,000;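 active = inhibition of aptamer binding above 40%, roughly 3 SD of noise, on plates passing a quality check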;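 also: median bead fluorescence of bound FAM aptamer so fluorescent compounds give negative values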
MEKK2 mut-MEK5 = signal of MEK5 binding to mutant human MEKK2 PB1 domain | AID 1530 | bead flow cytometry, Alexa488-MEK5 binding to MEKK2 mutant | percent response, % at 10 µM | hit rate 0.35% among 290,000; in the data active = percent response above about 24%, passing the limit was not always enough
MEKK3 PB1 HTS = raises or lowers MEK5 binding to the human MEKK3 PB1 domain. hit rate 1.4% among 290,000. Q99759. binding response (% of control), % at 10 µM. bead-based flow cytometry, Alexa488-MEK5 binding to MEKK3; actives lie on both sides; 0 = blocked by unlabeled MEK5, 100 = vehicle;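 active = binding response more than 3 SD above or below the average of its plate-row segment, actives on both sides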;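 also: Alexa488 bead fluorescence after subtracting the streptavidin-only scavenger bead signal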
MEKK2 WT-MEK5 = raises or lowers MEK5 binding to wildtype human MEKK2 PB1 domain | binding response (% of control), % at 10 µM | bead flow cytometry, Alexa488-MEK5 binding to MEKK2 WT; actives lie on both sides | hit rate 1.1% among 290,000 | Q9Y2U5 | AID 1531; in the data active = binding response below about 67% or above about 130%
GRK2 inh confirm = human GRK2 inhibition confirmation, cherry pick 1; shares compounds with GRK2 aptamer HTS; AID 504451; hit rate 4% among 2,000; bead-bound GRK2, FAM-aptamer displacement, flow cytometry; aptamer displacement, % at 10 µM;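 active = aptamer displacement above 40%, near three times the noise of non-fluorescent compounds, on plates passing quality checks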;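 also: negative values mostly reflect intrinsic compound fluorescence rather than true enhancement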
FAM quench CP1 = counter-screen for GRK2 aptamer inhibitors: fluorescent aptamer quenchers; shares compounds with GRK2 aptamer HTS; Carboxyfluorescein RNA aptamer on beads, flow cytometry quenching; active compounds read low; fluorescence response (% of DMSO), % at 10 µM; 2,000 tested, under 10 active; AID 504580;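 active = compounds that quench the bead-bound fluorescent RNA probe, cutting fluorescence to under half of the solvent control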;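 also: counterscreen run without GRK2 so only probe quenching by compound is measured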
GRK2 CP2 = human GRK2 inhibition confirmation, cherry pick 2; shares compounds with GRK2 aptamer HTS; inhibition of aptamer binding, % at 10 µM; AID 504782; bead-bound GRK2, FAM-aptamer displacement, flow cytometry; 360 tested, under 10 active;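 active = inhibition of aptamer binding above 40%, about triple the noise seen with nonglowing compounds, on plates passing quality control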;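 also: negative values mostly come from compounds that fluoresce themselves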
FAM quench SP = aptamer fluorescence quenching in GRK2 counter-screen | AID 588494 | 360 tested, under 10 active | shares compounds with GRK2 aptamer HTS | carboxyfluorescein RNA aptamer beads, flow cytometry quenching; active compounds read low | fluorescence response vs DMSO, % at 10 µM;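 active = response vs DMSO under 50%, meaning signal dropped by over half, treated as fluorescence quencher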;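 also: labelled aptamer on streptavidin beads without GRK2 as a quench counter-screen; 100% = bead fluorescence of DMSO wells and lower means quenching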
The depositor's hits bear a star; . = not tested or not shown.

SMILES | GRK2 aptamer HTS | MEKK2 mut-MEK5 | MEKK3 PB1 HTS | MEKK2 WT-MEK5 | GRK2 inh confirm | FAM quench CP1 | others
Cc1n[nH]c(=O)nc1NCc1ccc(Cl)cc1 | 1 | 5 | 104 | 108 | . | .
Cc1ccc(C(=O)Nc2ccc(N3CCN(C)CC3)cc2)c(Cl)c1 | 49* | 1 | 96 | 102 | -3 | 92
O=C(O)C1CC(c2ccccc2)=NO1 (stereo not given) | 17 | -1 | 97 | 97 | . | . | GRK2 CP2=-33;FAM quench SP=102
CCOc1ccccc1CN1CCC(n2nccc2NC(=O)CCc2ccccc2)CC1 | 0 | 16 | 104 | 122 | . | .
COc1cccc(C(=O)NCc2ccc3c(c2)cc(C)n3C)c1 | 84* | 2 | 110 | 94 | 0 | 96
C=CCNC(=S)NC1CC(C)(C)NC(C)(C)C1 | 0 | 0 | 102 | 106 | . | .
COc1ccc(C(=O)Nc2c(O)ccc3ccccc23)cc1 | 98* | . | . | . | -3 | 95
COc1ccc(-c2nc(CNS(=O)(=O)c3ccc(OC)c(OC)c3)cs2)cc1 | 84* | 6 | 105 | 106 | 1 | 105
CCOc1ccccc1N(C)C(=O)CCS(=O)(=O)c1ccc2c(c1)NC(=O)C(C)S2 (stereo not given) | 5 | 2 | 102 | 102 | . | . | GRK2 CP2=-5;FAM quench SP=101
CCOC(=O)c1sc(NC(=O)c2cc3n(n2)C(C(F)(F)F)CC(c2cccs2)N3)c(C(=O)OCC)c1C (stereo not given) | 0 | 0 | 98 | 95 | . | .
CCN(CCn1cccn1)C(=O)CC1C(=O)NCCN1CCc1ccccc1 (stereo not given) | 0 | 2 | 102 | 103 | . | .
C[n+]1cccc2cccc([O-])c21 | . | -30 | 63 | 64 | . | .
CCOc1cc(CNCCc2ccc(S(N)(=O)=O)cc2)ccc1OCc1ccccc1 | 0 | 1 | 83 | 126 | . | .
COc1ccccc1NC(=O)COC(=O)c1[nH]c(=O)[nH]c(=O)c1N | 0 | . | . | . | . | .
CCCCC(=O)Nc1ccc(NCc2ccc(C)s2)cc1 | 0 | 9 | 103 | 104 | . | .
O=C(Nn1cnnc1)c1ccc(Cl)cc1[N+](=O)[O-] | 93* | 3 | 106 | 111 | -4 | 101
O=C(NNS(=O)(=O)c1ccc([N+](=O)[O-])cc1)C(=O)Nc1cccc(C(=O)O)c1 | 69* | -1 | 97 | 93 | 5 | 102
CSc1ccc(CCCCCCOC(=O)C(C)(C)C)cc1 | 0 | . | . | . | . | .
Cc1ccc(CSc2nnc(-c3ccc(S(=O)(=O)N4CCCC4)cc3)o2)cc1 | 59* | -2 | 101 | 98 | -2 | 95
COc1ccc(Cl)cc1-c1nc(SCC(=O)N(C)C2CCS(=O)(=O)C2)n[nH]1 (stereo not given) | 0 | . | . | . | . | .
O=C(C1CCC(CNS(=O)(=O)c2ccccc2)CC1)N1CCOCC1 (stereo not given) | 0 | 10 | 104 | 108 | . | .
Cc1onc(-c2c(F)cccc2Cl)c1C(=O)OCC(=O)NC(N)=O | 1 | -12 | 104 | 97 | . | .
Cc1c(NC(=O)c2cccc(NC(=O)COc3cccc(Br)c3)c2)c(=O)n(-c2ccccc2)n1C | 3 | . | . | . | . | .
Cc1csc2ncnc(NC3CCN(Cc4ccccc4)CC3)c12 | 0 | 0 | 101 | 107 | . | .
COc1ccc(C(=O)NCC(c2ccco2)N2CCc3ccccc32)c(OC)c1 (stereo not given) | 0 | . | . | . | . | .
CC(=O)Nc1ccc(NC(=O)COC(=O)c2ccccn2)cc1 | 2 | 3 | 99 | 104 | . | .
O=CN1c2ccccc2CSc2ccccc21 | 74* | . | . | . | -4 | 100
Cc1ccc(C(=O)Nc2cccc(C(F)(F)F)c2)cc1NC(=O)c1ccno1 | 1 | 2 | 97 | 94 | 3 | 103
CCc1ccc(NS(=O)(=O)c2ccc3c(c2)CCN3C(=O)CCC(=O)O)cc1 | 52* | 5 | 102 | 108 | . | . | GRK2 CP2=6;FAM quench SP=102

Screening results deposited in PubChem BioAssay by NMMLSC.
